This is a sample that favours compounds with a hit; in the whole collection about 6.9% have one here.
SW480 rereplic = induces DNA re-replication in SW480 colon adenocarcinoma cells; SW480 DNA re-replication, Hoechst DNA content imaging, 48 h; Potency, µM (highest dose often 46.1 µM), without a hit: top-dose re-replication activation, hits mostly activators; hit rate 1.8% among 340,000; AID 624297; note: potency is the fitted concentration of half-maximal effect; % of control where 0% means no effect; nearly all actives have a fitted effect of over 55% in size
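First, 250 cells per well were seeded. Next, compound or vehicle (23 nL) was pinned in, plates sat 48 hr at 37 C. Finally Hoechst was added for 40 min before fluorescence scanning.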
KB-V1 MDR tox = KB-V1 MDR subline cytotoxicity | KB-V1 MDR cells viability, CellTiter-Glo, 72 h | Potency, µM (highest dose often 46.1 µM), hits mostly cytotoxic | hit rate 3.4% among 400,000; note: potency is the fitted concentration of half-maximal effect; % is set by controls: 0 for no effect and ±100 for the full control effect; nearly all actives have a fitted effect of over 60% in size
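Cytotoxicity via CellTiter-Glo luminescence after 72 h compound exposure at 37 degrees C. Cells: drug-selected KB-V1 line, DMEM phenol-red free plus 10% FBS. Compounds tested at multiple concentrations; normalized data fitted to concentration-effect curves.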
S-ASM inh = human S-ASM enzyme inhibition | P17405 | AID 504937 | placental ASM, HMU-PC fluorogenic substrate, 60 min | hit rate 0.006% among 340,000 | Potency, µM (titrated, usually from 57.5 µM), for the others: at the highest dose activity change, negative = inhibition, most hits filed as inhibitors; note: potency is the fitted concentration of half-maximal effect
Target sequence (P17405 47-631 limits assumed): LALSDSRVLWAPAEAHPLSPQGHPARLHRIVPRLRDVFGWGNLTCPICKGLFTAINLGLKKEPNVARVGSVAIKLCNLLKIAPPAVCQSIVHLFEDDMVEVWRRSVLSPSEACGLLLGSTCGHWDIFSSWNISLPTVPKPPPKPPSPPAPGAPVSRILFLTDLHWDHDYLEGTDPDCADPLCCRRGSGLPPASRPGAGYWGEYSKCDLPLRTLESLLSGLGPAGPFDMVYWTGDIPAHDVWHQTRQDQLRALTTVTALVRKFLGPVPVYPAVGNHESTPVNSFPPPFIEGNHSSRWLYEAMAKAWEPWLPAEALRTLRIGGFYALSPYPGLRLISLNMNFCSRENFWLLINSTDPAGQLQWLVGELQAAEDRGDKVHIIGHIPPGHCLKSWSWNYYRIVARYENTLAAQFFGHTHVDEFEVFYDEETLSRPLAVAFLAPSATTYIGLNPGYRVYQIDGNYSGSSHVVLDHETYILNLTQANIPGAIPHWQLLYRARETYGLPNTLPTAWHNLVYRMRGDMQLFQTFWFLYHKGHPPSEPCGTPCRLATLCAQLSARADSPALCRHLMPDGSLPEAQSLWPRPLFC
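Fluorescence read-out (Ex 386 nm, Em 447 nm) after stopping the reaction at pH 10. Enzyme: ASM from human placenta; substrate HMU-PC0, 9 uM final; 60 min, 37 °C. Compound preincubation 10 min, ambient temperature.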
KB-3-1 cytotox = kills parental KB-3-1 adenocarcinoma cells | KB-3-1 viability, CellTiter-Glo ATP luminescence, 72 h | Potency, µM (series often up to 46.1 µM), actives largely listed as cytotoxic | hit rate 1.4% among 400,000; note: potency is the fitted concentration of half-maximal effect; % is set by controls: 0 for no effect and ±100 for the full control effect; nearly all actives have a fitted effect of over 60% in size
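Parental KB-3-1 adenocarcinoma cells in phenol-red-free DMEM with 10% FBS were pin-treated with compounds at several concentrations, incubated 72 h at 37 °C, and viability read by CellTiter-Glo luminescence; concentration-effect curves were fitted after normalization.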
MCF10A rerep = induces DNA re-replication in MCF 10a normal breast cells; Potency, µM (series often up to 46.1 µM), for the others: top-dose activity, positive = re-replication, hits mostly activators; MCF 10A DNA re-replication, Hoechst nuclear intensity, 48 h; hit rate 2.9% among 350,000; note: potency is the fitted concentration of half-maximal effect; % of control where 0% means no effect; nearly all actives have a fitted effect of over 50% in size
Giardia kill = kills Giardia lamblia; AID 540267; Giardia lamblia trophozoite viability; activity change, % at 7.66 µM, hits read low; hit rate 0.15% among 340,000; in the data active = activity change below about -80%; inconclusive = between about -30% and that limit;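 note: parasites exposed to compound for two days anaerobically before the ATP read; % is set by controls: 0 for no effect and ±100 for the full control effect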
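Compounds were tested on trophozoites seeded at 100 cells/well and held 48 hrs at 37 deg C anaerobically. An ATP-based luminescent kit measured the remaining live cells.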
* = called active by the depositor; i = inactive; ? = inconclusive; / = no result shown; [ ] = dose if it differs, or a comment. Unless noted, calls come from the whole dose curve; as a rule, active = well fitted curve in the direction sought with a large enough effect; inconclusive = small, poorly fitted or top-dose-only effect, or another doubt; inactive = no such curve, though single readings can be large; an effect the other way counts as inactive or inconclusive.

SMILES	SW480 rereplic	KB-V1 MDR tox	S-ASM inh	KB-3-1 cytotox	MCF10A rerep	Giardia kill
CCc1nc2sc(C(C)=O)c(N)c2c2c1CCCC2	15µM*	?	i	i	2.9µM*	14
CCNS(=O)(=O)c1ccc(C(=O)OCc2cc(=O)oc3cc(OC)ccc23)cc1	?	i	4%	i	15µM*	12
CCN1CCN(c2ccc(N3CCN(S(=O)(=O)c4cccc([N+](=O)[O-])c4)CC3)nn2)CC1	/	i	/	i	/	/
CCOC(=O)c1ccc2c(c1)N(CC(=O)N(C)c1ccccc1)C(=O)c1ccccc1S2	/	?	/	i	/	/
COc1ccc(NC(=O)C(Cl)=C(Cl)Cl)cn1	?	?	1%	?	21µM*	-2
CCOc1ccc(S(=O)(=O)N/N=C2/CC(c3ccccc3)Oc3ccccc32)cc1 (configuration not stated)	9%	18µM*	-10%	?	8%	9
CC(C)[C@H]1C(=O)Nc2ccccc2N1C(=O)N[C@@H](Cc1ccccc1)C(=O)N[C@@H](C(=O)O)c1ccccc1	-6%	i	-3%	i	?	-13
COCCOCCn1c(/C=C/c2ccccc2)nc2ccccc21	-12%	?	319%	i	0%	-7
O=C1C=C(O)CC(c2ccc(Cl)cc2)C1 (configuration not stated)	1%[9.22 µM]	i	-2%	i	-1%	27
COc1cccc(NC(=O)c2cc([N+](=O)[O-])ccc2NCc2cccnc2)c1	9%	3.7µM*	-22%	i	-1%	18
OCC1(CCOc2ccccc2)CCN(C2Cc3ccccc3C2)CC1	0%	i	2%	i	18µM*	17
Nn1cnnc1N/N=C/c1cc(Br)cc(Br)c1O	?	2.3µM*	58%	?	?	4
COc1cc(-c2noc(-c3ccc(N4CCOCC4)c([N+](=O)[O-])c3)n2)cc(OC)c1OC	/	i	/	i	/	/
COC(=O)c1ccc(CN2C(=O)NC(Cc3c[nH]c4ccccc34)C2=O)cc1 (configuration not stated)	-3%	18µM*	4%	i	0%	38
CCOC(=O)c1ccc2[nH]c(C)c(C)c2c1	-3%	i	-2%	i	?	-4
O=C(c1cc(C2CC2)nc2ccccc12)N1N=C(C(F)F)CC1(O)C(F)F (configuration not stated)	24%	?	-3%	i	?	14
Cc1ccc(S(=O)(=O)Cc2ccc(C(=O)NCCc3ccc(Cl)cc3)o2)cc1	/	i	/	i	/	/
CCOC(=O)/C(C#N)=C/c1ccc(-c2ccccc2)o1	/	i	/	i	/	/
O=S(=O)(c1ccc2ccccc2c1)N1CCN(C2CCN(Cc3ccccc3)CC2)CC1	-4%	7.3µM*	2%	i	1%	14
Clc1ccc(-n2nnnc2-c2cnc3ccccc3c2-c2ccccc2)cc1	-8%	16µM*	-8%	i	-4%	-11
Cc1ccc(-c2cc(-c3ccc(Cl)cc3)c(C#N)c(N)n2)o1	2.6µM*	i	i	i	2.9µM*	-4
O=c1c2ccccc2nc(SCc2cccc(F)c2)n1-c1cccc(S(=O)(=O)N2CCCC2)c1	-46%	3.3µM*	-1%	i	1%	-13
O=C(NNC(=O)c1cccc2ccccc12)c1ccccc1O	7.3µM*	i	1%	?	-41%	-1
CCN(C(=O)c1cc(Cl)ccc1Cl)C1CCS(=O)(=O)C1 (configuration not stated)	-23%	18µM*	-1%	i	12%	1
O=S(=O)(c1ccccc1)c1nc(-c2ccccc2Cl)oc1NCCN1CCOCC1	9%	i	-2%	i	?	-1
Cc1ccccc1CN1C(=O)CSc2ccc(C(=O)N3CCOCC3)cc21	-1%	i	1%	i	24%	6
CCOC(=O)c1c(S(=O)(=O)N2CCCC(C(=O)N3CCN(c4ccccc4)CC3)C2)c(C)n(C)c1C (configuration not stated)	/	i	/	i	/	/

Screening results from PubChem BioAssay.
